Measured values reported in the supplement of paper PMC11732987, “Enantioselective OTUD7B fragment discovery through chemoproteomics screening and high-throughput optimisation” (Communications Chemistry, 2025).

Key:
Experiment in all cases: log2 ratio of Biotin-Ahx-Ub-VS probe labelling (fragment/DMSO); higher = less target engagement (more negative = stronger competition), active = hit call of the paper (q ≤ 0.05, log2 ratio ≤ -1)
Settings in all cases: compound concentration: 200 uM; treatment time: 3 h
[1] = target: T1, USP42 (UniProt Q9H9J4)
T1 sequence (whole entry): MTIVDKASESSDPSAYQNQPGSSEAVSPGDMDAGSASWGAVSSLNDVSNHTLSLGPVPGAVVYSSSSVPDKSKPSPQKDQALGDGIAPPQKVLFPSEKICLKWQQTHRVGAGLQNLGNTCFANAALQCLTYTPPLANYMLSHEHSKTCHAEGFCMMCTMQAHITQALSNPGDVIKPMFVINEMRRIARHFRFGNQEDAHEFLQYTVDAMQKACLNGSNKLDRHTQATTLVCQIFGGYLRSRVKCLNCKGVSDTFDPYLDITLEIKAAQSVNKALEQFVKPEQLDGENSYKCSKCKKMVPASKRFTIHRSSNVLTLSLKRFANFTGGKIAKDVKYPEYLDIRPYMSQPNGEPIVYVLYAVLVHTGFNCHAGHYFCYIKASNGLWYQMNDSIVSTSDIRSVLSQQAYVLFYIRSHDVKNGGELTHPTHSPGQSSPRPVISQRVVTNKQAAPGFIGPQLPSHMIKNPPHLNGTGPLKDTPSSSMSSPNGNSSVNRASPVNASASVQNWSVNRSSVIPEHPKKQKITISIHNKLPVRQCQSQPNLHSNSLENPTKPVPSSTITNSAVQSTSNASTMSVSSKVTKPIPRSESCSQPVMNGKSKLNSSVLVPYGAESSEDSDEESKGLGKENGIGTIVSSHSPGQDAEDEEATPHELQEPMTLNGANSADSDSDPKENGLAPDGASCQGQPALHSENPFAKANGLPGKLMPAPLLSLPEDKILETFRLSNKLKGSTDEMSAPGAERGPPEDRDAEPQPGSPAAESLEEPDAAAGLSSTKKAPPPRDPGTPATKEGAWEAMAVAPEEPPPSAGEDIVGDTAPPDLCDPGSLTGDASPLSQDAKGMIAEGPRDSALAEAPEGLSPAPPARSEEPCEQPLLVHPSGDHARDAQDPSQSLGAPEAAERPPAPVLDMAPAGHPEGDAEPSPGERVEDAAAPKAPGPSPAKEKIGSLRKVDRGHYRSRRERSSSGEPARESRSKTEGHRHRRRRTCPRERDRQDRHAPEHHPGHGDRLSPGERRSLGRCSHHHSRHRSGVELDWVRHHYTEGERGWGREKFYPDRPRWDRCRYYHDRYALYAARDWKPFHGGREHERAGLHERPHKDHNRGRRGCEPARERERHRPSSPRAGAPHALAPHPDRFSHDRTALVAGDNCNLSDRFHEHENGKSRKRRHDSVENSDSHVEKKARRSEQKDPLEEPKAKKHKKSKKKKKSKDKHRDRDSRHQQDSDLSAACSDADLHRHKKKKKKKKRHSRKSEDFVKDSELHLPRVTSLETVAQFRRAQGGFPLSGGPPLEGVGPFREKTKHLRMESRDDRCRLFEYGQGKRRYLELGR
Method in brief: (§1)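 HEK293T lysate, 495 µg per sample in Tris/CHAPS/IGEPAL buffer with protease inhibitors, was treated in triplicate with fragment at 200 µM or vehicle for 3 h and then with Biotin-Ahx-Ub-VS at 0.5 µM final for 1 h. Labelled DUBs were NeutrAvidin-enriched, digested with LysC and trypsin, and run by diaPASEF LC-MS/MS. Spectronaut label-free quantities were global-median-normalised, and values are average log2 fragment/vehicle ratios by unpaired t-test on proteins with ≥2 unique peptides.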

[2] = target: USP46 (UniProt P62068)
Method in brief: as §1

[3] = target: T2, USP47 (UniProt Q96K76)
T2 sequence (whole entry): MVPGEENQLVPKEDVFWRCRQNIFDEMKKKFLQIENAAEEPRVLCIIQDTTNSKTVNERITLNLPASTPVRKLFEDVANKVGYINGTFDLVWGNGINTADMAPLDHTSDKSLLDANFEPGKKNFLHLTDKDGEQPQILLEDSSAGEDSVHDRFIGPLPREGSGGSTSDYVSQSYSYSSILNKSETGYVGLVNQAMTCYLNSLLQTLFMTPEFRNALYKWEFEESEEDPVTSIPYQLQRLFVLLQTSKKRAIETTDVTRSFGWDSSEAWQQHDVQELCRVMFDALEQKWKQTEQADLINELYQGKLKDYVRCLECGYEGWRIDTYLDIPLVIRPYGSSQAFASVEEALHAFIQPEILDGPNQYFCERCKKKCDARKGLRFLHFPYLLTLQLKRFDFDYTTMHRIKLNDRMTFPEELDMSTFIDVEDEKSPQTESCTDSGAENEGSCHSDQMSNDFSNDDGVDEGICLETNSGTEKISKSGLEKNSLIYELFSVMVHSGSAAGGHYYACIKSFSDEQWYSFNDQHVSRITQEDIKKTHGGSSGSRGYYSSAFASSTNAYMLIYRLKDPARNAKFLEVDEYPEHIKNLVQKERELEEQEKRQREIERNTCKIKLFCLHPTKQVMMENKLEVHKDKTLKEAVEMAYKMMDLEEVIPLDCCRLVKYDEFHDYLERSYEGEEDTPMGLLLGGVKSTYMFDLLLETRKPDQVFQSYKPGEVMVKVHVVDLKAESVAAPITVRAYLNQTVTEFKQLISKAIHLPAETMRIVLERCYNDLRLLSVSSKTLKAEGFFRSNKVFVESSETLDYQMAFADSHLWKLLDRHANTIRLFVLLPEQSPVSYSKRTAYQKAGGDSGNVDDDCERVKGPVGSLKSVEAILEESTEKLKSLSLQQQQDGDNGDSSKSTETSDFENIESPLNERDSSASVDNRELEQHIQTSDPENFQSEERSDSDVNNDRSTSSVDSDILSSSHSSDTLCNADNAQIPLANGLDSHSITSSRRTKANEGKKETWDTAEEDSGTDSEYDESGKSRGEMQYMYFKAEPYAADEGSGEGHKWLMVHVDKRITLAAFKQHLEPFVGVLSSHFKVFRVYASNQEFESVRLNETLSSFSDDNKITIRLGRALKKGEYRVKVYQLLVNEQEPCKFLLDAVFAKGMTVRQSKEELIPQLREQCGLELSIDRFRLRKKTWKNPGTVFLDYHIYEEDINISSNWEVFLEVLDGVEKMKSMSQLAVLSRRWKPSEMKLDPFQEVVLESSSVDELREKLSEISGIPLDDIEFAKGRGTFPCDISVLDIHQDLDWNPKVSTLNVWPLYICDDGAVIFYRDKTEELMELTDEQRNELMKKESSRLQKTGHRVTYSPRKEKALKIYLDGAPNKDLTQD
Method in brief: as §1

[4] = target: T3, USP48 (UniProt Q86UV5)
T3 sequence (whole entry): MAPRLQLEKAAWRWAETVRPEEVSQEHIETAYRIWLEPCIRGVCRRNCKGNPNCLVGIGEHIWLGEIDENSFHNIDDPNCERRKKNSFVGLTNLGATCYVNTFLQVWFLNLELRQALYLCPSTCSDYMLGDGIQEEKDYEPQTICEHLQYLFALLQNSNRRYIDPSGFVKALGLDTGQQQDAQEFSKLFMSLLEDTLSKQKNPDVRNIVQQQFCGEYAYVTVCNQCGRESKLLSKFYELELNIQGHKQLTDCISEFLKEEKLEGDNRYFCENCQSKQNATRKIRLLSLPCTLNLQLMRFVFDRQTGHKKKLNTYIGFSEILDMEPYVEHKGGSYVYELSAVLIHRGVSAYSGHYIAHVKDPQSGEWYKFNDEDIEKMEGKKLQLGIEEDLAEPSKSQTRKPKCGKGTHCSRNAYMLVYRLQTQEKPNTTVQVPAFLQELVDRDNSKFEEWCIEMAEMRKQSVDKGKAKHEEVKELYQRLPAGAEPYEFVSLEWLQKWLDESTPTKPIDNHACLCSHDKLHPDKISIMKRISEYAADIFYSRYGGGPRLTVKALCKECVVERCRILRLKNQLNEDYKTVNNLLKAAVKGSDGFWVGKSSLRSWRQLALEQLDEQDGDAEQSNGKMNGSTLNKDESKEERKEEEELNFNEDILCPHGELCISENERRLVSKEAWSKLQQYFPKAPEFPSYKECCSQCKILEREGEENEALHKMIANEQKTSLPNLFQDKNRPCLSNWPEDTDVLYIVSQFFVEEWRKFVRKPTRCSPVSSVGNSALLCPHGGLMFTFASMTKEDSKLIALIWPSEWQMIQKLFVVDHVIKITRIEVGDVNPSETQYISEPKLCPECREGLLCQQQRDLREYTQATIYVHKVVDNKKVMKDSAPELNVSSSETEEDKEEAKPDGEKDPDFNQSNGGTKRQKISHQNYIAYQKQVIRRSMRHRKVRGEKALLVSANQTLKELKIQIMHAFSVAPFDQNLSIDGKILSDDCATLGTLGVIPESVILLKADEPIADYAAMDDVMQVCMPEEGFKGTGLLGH
Method in brief: as §1

[5] = target: T4, USP5 (UniProt P45974)
T4 sequence (whole entry): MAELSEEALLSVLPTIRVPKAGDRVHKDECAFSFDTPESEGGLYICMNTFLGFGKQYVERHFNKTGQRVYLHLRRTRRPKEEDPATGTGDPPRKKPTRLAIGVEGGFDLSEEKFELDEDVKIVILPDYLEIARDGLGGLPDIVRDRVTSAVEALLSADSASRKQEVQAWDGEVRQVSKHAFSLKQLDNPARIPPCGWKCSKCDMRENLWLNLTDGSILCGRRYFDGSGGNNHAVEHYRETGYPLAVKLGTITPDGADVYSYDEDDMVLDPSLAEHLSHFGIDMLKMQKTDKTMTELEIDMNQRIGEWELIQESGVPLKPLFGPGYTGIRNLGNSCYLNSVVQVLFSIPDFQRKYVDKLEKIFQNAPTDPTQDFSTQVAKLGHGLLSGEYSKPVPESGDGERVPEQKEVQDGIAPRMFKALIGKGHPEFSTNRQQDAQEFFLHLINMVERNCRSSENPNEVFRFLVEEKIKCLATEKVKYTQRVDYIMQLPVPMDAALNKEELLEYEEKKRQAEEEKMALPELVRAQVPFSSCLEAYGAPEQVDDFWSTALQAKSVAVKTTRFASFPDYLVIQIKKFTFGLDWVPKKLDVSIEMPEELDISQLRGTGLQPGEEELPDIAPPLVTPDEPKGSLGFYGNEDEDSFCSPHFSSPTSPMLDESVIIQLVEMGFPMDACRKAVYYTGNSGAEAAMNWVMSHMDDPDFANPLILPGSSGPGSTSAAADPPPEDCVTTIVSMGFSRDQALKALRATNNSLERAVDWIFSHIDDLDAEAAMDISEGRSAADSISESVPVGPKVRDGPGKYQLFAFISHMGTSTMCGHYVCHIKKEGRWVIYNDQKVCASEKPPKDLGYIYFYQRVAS
Method in brief: as §1

[6] = target: USP54 (UniProt Q70EL1)
Method in brief: as §1

[7] = target: USP7 (UniProt Q93009)
Method in brief: as §1

[8] = target: T5, USP8 (UniProt P40818)
T5 sequence (whole entry): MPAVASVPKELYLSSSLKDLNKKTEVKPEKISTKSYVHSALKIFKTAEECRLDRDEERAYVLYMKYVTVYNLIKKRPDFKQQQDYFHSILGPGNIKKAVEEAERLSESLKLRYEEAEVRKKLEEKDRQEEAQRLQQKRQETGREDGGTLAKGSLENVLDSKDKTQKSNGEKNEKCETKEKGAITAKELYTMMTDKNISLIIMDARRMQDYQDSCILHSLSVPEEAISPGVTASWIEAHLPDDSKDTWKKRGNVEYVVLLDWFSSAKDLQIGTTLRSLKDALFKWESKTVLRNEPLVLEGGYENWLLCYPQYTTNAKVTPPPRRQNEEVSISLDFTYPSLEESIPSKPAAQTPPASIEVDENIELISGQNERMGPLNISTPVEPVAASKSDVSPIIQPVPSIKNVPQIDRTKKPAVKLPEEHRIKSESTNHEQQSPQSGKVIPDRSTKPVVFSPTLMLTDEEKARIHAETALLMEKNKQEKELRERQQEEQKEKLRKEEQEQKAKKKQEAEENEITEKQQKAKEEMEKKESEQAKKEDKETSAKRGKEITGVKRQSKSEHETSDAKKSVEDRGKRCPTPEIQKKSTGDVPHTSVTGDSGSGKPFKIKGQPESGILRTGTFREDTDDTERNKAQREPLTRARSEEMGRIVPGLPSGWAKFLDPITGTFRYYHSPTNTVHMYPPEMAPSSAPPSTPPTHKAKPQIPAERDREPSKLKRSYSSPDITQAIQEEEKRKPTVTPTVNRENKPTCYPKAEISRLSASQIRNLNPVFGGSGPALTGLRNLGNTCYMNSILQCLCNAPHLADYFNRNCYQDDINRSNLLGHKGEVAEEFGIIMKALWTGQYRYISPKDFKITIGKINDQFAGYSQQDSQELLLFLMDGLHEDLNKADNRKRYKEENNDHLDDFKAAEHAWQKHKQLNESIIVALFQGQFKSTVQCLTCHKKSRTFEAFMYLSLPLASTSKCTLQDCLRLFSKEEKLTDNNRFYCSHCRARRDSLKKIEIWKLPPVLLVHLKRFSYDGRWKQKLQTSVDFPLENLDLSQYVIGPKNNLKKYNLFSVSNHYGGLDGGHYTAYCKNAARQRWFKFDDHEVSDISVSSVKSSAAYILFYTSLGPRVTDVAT
Method in brief: as §1

[9] = target: USP9X (UniProt Q93008)
Method in brief: as §1

[10] = target: UniProt O00487
Method in brief: as §1

Measured: log2 ratio of Biotin-Ahx-Ub-VS probe labelling

UniProt O00487, sequence (O00487 whole entry): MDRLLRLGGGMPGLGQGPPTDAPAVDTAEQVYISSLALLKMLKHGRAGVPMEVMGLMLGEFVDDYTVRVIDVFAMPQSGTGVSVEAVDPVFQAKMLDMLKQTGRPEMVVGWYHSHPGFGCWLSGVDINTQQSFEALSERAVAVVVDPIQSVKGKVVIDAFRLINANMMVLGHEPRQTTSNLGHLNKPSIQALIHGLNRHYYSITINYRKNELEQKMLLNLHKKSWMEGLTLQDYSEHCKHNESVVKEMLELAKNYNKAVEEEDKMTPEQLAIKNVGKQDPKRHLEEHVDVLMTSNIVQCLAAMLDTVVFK
USP9X, sequence (Q93008 whole entry): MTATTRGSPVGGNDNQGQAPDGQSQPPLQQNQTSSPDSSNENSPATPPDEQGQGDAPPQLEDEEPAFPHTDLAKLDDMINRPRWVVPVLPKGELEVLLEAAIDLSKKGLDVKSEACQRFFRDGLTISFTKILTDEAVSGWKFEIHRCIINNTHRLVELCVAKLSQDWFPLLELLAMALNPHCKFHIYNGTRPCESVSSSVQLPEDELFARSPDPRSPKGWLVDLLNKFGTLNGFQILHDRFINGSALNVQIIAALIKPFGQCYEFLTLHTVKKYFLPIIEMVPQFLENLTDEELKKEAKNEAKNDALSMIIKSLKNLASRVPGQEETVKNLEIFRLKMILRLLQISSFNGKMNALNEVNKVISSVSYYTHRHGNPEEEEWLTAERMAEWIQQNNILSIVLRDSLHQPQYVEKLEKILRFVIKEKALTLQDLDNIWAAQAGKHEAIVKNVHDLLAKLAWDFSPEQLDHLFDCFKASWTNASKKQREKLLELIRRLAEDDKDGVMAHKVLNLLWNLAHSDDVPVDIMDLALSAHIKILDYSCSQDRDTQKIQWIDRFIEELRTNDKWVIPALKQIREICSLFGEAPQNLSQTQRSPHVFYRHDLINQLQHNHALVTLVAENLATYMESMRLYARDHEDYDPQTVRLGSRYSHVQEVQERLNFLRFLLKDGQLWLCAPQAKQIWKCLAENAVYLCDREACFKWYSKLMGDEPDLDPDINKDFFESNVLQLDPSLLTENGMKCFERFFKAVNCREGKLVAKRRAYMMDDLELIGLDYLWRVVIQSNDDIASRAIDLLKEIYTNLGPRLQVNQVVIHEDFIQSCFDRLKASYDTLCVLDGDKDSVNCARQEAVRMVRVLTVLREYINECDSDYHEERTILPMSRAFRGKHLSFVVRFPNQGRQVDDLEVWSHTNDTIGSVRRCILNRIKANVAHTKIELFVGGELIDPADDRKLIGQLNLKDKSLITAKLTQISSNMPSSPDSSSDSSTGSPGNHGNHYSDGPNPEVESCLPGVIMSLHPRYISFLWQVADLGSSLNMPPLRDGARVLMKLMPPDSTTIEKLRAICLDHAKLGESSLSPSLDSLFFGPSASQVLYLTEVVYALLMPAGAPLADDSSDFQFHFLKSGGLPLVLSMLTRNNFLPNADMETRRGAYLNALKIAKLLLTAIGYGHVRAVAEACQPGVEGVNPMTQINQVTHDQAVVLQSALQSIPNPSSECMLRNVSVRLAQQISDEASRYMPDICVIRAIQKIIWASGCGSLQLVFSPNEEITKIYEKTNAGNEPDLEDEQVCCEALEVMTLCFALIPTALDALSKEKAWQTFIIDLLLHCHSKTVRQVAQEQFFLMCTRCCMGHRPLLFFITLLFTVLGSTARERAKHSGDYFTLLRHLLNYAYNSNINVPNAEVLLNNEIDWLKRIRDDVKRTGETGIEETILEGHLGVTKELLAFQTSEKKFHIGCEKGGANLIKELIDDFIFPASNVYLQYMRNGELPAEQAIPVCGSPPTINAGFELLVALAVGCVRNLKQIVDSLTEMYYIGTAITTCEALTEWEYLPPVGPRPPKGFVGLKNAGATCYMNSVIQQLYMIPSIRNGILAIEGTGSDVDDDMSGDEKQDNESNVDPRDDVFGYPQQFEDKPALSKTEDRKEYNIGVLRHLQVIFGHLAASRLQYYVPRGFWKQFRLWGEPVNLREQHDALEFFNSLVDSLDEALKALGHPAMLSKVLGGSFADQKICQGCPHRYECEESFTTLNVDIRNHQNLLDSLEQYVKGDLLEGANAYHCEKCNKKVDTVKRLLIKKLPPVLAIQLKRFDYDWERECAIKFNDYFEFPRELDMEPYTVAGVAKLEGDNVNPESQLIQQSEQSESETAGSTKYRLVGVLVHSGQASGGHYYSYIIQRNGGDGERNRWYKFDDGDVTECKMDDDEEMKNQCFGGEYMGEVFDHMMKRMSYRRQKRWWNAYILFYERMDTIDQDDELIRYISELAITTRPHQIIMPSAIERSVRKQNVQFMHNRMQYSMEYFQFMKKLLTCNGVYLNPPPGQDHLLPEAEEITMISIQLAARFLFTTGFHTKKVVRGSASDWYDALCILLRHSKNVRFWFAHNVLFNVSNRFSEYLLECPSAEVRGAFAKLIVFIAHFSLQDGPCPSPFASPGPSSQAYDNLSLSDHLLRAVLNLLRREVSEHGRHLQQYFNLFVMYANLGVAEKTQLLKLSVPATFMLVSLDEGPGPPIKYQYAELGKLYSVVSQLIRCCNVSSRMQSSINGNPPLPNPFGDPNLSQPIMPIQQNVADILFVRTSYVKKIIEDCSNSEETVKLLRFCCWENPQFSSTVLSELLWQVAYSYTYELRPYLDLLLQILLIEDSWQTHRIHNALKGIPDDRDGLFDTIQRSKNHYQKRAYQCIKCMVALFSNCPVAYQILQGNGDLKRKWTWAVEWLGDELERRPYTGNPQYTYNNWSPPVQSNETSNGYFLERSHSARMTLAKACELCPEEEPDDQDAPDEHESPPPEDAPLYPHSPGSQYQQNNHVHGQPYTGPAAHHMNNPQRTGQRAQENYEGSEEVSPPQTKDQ
USP46, sequence (P62068 whole entry): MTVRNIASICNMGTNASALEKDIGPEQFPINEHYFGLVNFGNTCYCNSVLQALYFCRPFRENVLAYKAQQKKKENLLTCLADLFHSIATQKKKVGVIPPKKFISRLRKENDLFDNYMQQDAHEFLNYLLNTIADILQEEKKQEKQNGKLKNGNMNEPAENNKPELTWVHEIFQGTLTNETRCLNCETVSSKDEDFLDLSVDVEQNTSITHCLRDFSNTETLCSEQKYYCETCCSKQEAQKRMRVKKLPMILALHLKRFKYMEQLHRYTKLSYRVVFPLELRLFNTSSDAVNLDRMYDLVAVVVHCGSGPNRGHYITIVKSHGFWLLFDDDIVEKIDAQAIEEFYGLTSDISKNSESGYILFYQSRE
USP54, sequence (Q70EL1 whole entry): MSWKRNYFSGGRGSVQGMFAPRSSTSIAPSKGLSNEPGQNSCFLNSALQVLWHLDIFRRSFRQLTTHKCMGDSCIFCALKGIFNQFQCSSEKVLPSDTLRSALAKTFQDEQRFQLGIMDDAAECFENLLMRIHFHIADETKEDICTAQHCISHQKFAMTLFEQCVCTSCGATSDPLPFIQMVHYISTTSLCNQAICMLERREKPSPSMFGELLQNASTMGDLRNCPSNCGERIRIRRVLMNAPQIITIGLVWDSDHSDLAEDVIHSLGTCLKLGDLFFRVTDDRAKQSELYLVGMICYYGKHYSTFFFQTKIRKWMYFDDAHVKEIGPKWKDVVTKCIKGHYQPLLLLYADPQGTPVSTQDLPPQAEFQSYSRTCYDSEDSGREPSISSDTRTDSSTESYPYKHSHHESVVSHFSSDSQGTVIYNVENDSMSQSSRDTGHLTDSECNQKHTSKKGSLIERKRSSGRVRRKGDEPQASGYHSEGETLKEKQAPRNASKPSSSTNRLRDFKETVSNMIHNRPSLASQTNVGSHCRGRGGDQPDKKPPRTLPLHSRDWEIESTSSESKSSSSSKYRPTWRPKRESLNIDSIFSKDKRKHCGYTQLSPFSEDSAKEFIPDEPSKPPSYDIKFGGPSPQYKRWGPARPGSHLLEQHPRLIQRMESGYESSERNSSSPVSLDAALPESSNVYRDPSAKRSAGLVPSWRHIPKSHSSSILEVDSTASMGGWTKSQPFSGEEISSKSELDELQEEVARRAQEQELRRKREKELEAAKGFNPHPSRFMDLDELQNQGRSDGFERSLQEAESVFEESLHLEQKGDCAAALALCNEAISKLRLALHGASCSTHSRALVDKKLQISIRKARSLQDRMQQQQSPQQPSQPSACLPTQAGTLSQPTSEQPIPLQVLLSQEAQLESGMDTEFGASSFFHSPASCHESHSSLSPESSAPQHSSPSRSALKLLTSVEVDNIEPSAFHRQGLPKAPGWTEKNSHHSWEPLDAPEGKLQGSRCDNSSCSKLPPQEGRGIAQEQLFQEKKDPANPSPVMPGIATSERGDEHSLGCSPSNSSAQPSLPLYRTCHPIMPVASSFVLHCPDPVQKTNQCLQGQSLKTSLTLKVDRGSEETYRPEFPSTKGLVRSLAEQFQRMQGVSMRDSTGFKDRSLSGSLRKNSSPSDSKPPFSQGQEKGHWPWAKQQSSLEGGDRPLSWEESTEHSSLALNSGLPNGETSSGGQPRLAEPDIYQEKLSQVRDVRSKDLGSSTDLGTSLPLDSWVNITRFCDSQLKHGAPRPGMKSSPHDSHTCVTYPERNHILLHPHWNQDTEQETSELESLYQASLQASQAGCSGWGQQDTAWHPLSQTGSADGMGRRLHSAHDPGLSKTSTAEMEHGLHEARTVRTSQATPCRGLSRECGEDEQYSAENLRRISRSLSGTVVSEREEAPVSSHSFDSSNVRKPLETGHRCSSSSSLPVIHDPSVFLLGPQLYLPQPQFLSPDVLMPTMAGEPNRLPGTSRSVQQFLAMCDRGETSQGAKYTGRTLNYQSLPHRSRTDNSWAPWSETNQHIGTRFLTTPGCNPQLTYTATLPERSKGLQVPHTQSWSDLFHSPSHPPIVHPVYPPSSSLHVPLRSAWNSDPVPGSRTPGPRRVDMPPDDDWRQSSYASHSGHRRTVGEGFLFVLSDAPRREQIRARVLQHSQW

O=C(CCl)N1CCC(c2nc3ccccc3o2)CC1
inactive: [1] -0.0372 | [2] -0.0557 | [3] -0.397 | [4] -0.598 | [5] 0.186 | [6] 0.726 | [7] -0.746 | [8] -0.0637 | [9] -0.351 | [10] -0.154
